In the library only some 11% were active in any assay of this set; here they are far more common.
Vaccinia Venus: vaccinia inhibition (Venus reporter). AID 720580. actives 0.46% (n = 330,000). Potency, µM (doses to about 36.5 µM), inactives show at the top dose activity change, negative = inhibition, hits mostly inhibitors. Vaccinia virus Venus reporter expression, fluorescence; calls by dose curve; tested in A549 cells; further: on the % scale 0 is the no-effect control and ±100 the full control effect; nearly all actives have a fitted effect of over 30% in size
VACV mCherry inh: vaccinia inhibition (mCherry reporter); Vaccinia virus mCherry reporter infection, fluorescence; actives 0.63% (n = 310,000); Potency, µM (top dose mostly 36.5 µM), without a hit: at the top dose activity change, negative = inhibition, actives largely listed as inhibitors; AID 720579; calls by dose curve; tested in A549 cells; further: on the % scale 0 is the no-effect control and ±100 the full control effect; nearly all actives have a fitted effect of over 35% in size
Pf growth 96h: P. falciparum growth inhibition at 96 hours. actives 6.9% (n = 320,000). AID 504834. Potency, µM (doses to about 28.7 µM), for inactives: at the top dose activity change, negative = inhibition, hits mostly inhibitors. P. falciparum luciferase reporter growth, 96 h; further: on the % scale 0 is the no-effect control and ±100 the full control effect
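Readout is luminescence from an integrated firefly luciferase in P. falciparum. Red cells, 2% hematocrit and 0.05% parasitemia final, were cultured with compound through two parasite generations (96 hours) at 37 C, 5% CO2.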
Pf growth 48h: inhibits P. falciparum growth in the first generation, 48 h. P. falciparum luciferase growth in erythrocytes, 48 h. Potency, µM (doses to about 28.7 µM), for the others: top-dose activity change, negative = inhibition, actives largely listed as inhibitors. actives 5.9% (n = 310,000); further: on the % scale 0 is the no-effect control and ±100 the full control effect
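Growth was read as firefly luciferase luminescence after a 48 h, 37 C, 5% CO2 exposure of compounds to reporter-bearing P. falciparum cultures (0.1% parasitemia, 2% hematocrit final) in Albumax-supplemented RPMI 1640.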
HCV inh: inhibitors of hepatitis C virus infection; actives 3.4% (n = 340,000); Huh7.5.1 HCVcc-Cre infection, luciferase reporter, 44 h; Potency, µM (highest dose often 41.8 µM), inactives show at the highest dose activity change, negative = inhibition, usual class: inhibitors; further: on the % scale 0 is the no-effect control and ±100 the full control effect
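1,000 cells/well; 4 h culture; + compound; + HCVcc-Cre (~0.5 moi); 44 h; luciferase substrate, RT 15 min; read 15 sec.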
NS1 function inh: inhibitors of influenza NS1 protein function. Potency, µM (titrated, usually from 46.1 µM), for the others: at the highest dose activity, positive = more growth. actives 0.4% (n = 270,000). AID 2326; calls by dose curve; further: actives are rising curves; nearly all actives have a fitted effect of over 50% in size
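Growth recovery, yeast-based: influenza A NS1 expressed in S. cerevisiae causes slow growth, and suppressors are detected by OD600. The parent strain without NS1 is used as positive control.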
* = called active by the depositor; [ ] = another dose, or the depositor's remark. Unless noted, the call rests on the fitted dose curve; in most records, active means well fitted inhibition curve with a large enough effect; inconclusive means small, poorly fitted or top-dose-only effect, or another doubt; inactive means no such curve, though single readings can be large or run the other way. Potency means the concentration at half of the fitted maximal effect.

`CCc1cccc2c(C(=O)CN3C(=O)NC4(CCCCCC4)C3=O)c[nH]c12` gave Vaccinia Venus inconclusive, VACV mCherry inh -12%, Pf growth 96h inconclusive, Pf growth 48h inconclusive and HCV inh 2.5µM*.
CCOCCCNC(=O)c1c(N)n(-c2ccc3c(c2)OCO3)c2nc3ccccc3nc12 was read as Vaccinia Venus -7%, VACV mCherry inh -1%, Pf growth 96h inconclusive, Pf growth 48h inconclusive, HCV inh 19% and NS1 function inh 5%.
Cc1c(Br)c([N+](=O)[O-])nn1CC(=O)N1CCCc2ccccc21 was read as Vaccinia Venus -18%, Pf growth 96h 2.3µM*, Pf growth 48h 26%, HCV inh -3% and NS1 function inh 0%.
Screening CCC(C)(C)NC(=O)C(c1cccc(OC)c1OC)N(Cc1ccc(OC)cc1)C(=O)CCC(=O)Nc1cc(C)on1 (configuration not stated) returned Vaccinia Venus -4%, VACV mCherry inh -16%, Pf growth 96h 9%, Pf growth 48h 8.3µM*, HCV inh -10% and NS1 function inh -7%.
Screening CCN1CCN(c2ccc(S(=O)(=O)N3CCCCC3)cc2NC(=O)COc2ccc(Cl)cc2)CC1 returned Vaccinia Venus -28%, VACV mCherry inh -12%, Pf growth 96h inconclusive, Pf growth 48h 8.3µM* and HCV inh inconclusive.
`COc1ccc(C(=O)NN/C=C/C(=O)c2ccc(Br)cc2)cc1` gave Vaccinia Venus -16% and VACV mCherry inh -6%.
O=C(Nc1cccc2c(=O)[nH][nH]c(=O)c12)c1ccc([N+](=O)[O-])cc1 was read as Vaccinia Venus 7% and VACV mCherry inh 18%.
`O=C(CCCN1C(=O)c2cccc3cccc(c23)C1=O)N1CCN(c2ccc(F)cc2)CC1` gave Vaccinia Venus -10%, VACV mCherry inh -22%, Pf growth 96h -16%, Pf growth 48h inconclusive, HCV inh 11µM* and NS1 function inh 3%.
CCOC(=O)C1=C(c2ccccc2)Nc2ncnn2C1c1ccc(OC)c(OC)c1OC (configuration not stated) was read as Vaccinia Venus -10%, VACV mCherry inh inactive, Pf growth 96h inconclusive, Pf growth 48h -6%, HCV inh 9% and NS1 function inh -4%.
O=C(Nc1nc(-c2cc3ccccc3o2)cs1)c1ccc(S(=O)(=O)N2CCCC2)cc1 was read as Pf growth 96h 13µM*, Pf growth 48h -28%, HCV inh inconclusive and NS1 function inh 3%.
Screening COc1ccc2nc3c(nc2c1)CCCC3 returned Vaccinia Venus -11%, VACV mCherry inh -14%, Pf growth 96h 46%, Pf growth 48h 34%, HCV inh -8% and NS1 function inh -2%.
For O=C(Nc1ccc(F)cc1)c1cccc(N2C(=O)C3C4CCC(C4)C3C2=O)c1 (configuration not stated) the results were Vaccinia Venus -25%, VACV mCherry inh -6%, Pf growth 96h -10%, Pf growth 48h -11%, HCV inh 5% and NS1 function inh -6%.
For COc1ccc(S(=O)(=O)N2CCOCC2)cc1NC(=O)CCCOc1ccccc1 the results were Vaccinia Venus 3%, VACV mCherry inh -12% and HCV inh -9%.
CN(c1ccccc1)S(=O)(=O)c1ccc2c(c1)oc(=O)n2C was read as Vaccinia Venus -11%, VACV mCherry inh -16%, Pf growth 96h 8%, Pf growth 48h 12%, HCV inh 4% and NS1 function inh 6%.
For Brc1ccc(Nc2nc(-c3cccnc3)cs2)cc1 the results were Vaccinia Venus -7%, VACV mCherry inh -2%, Pf growth 96h 10%, Pf growth 48h 6% and HCV inh inconclusive.
`COc1ccc([N+](=O)[O-])c(S(=O)(=O)c2ccccc2)n1` gave Vaccinia Venus 11µM*, VACV mCherry inh 11µM*, Pf growth 96h inconclusive, Pf growth 48h -8%, HCV inh inconclusive and NS1 function inh -97%.
Cc1cc(C)n(CC(O)Cn2c3ccc(Cl)cc3c3cc(Cl)ccc32)c(=O)n1 (configuration not stated) was read as Vaccinia Venus -16%, VACV mCherry inh -23%, Pf growth 48h inconclusive, HCV inh inconclusive and NS1 function inh 25%.
`Cc1csc(NC(=O)CSc2nc3ccccc3c(=O)[nH]2)n1` gave Vaccinia Venus -8%, VACV mCherry inh -7%, Pf growth 96h -5%, Pf growth 48h 4%, HCV inh 29% and NS1 function inh -3%.
`CCCn1c(=N)c(S(=O)(=O)c2ccccc2)cc2c(=O)n3ccccc3nc21` gave Vaccinia Venus -12%, VACV mCherry inh -1%, Pf growth 96h inconclusive, Pf growth 48h -15%, HCV inh inconclusive and NS1 function inh 0%.
For CCOC(=O)c1cc2c(=O)n3ccccc3nc2n(CC(C)C)c1=NC(=O)C(C)Oc1ccccc1 (configuration not stated) the results were Vaccinia Venus -20% and VACV mCherry inh -5%.
Screening COc1ccc(OC)c(NC(=O)CCCNC(=O)Cn2cnc3sc(C)c(C)c3c2=O)c1 returned Vaccinia Venus -17%, VACV mCherry inh -19%, Pf growth 96h inconclusive, Pf growth 48h 5%, HCV inh inconclusive and NS1 function inh -22%.
`COc1cc(CNC2CCCC2)cc(Cl)c1OCc1ccccc1F` gave Vaccinia Venus 16µM*, VACV mCherry inh inconclusive, Pf growth 96h inconclusive, HCV inh 10µM* and NS1 function inh -15%.
Screening CCOC(=O)c1cn(CC)c2ccc(Br)cc2c1=O returned Pf growth 96h 12µM*, Pf growth 48h 5.2µM*, HCV inh 6% and NS1 function inh -61%.
Screening CCOC(=O)Cn1c(S(=O)(=O)Cc2ccc(F)cc2)nc(-c2ccccc2)c1-c1ccccc1 returned Vaccinia Venus -13%, VACV mCherry inh inconclusive, Pf growth 96h 9.3µM*, Pf growth 48h 13µM*, HCV inh inconclusive and NS1 function inh 6%.
Screening O=C(NNC(=O)C1CC=CCC1)c1cccc(Br)c1 (configuration not stated) returned Vaccinia Venus -9%, VACV mCherry inh inactive and HCV inh 22%.
O=C(N/N=C/c1cccnc1)c1cccc(Br)c1 was read as Pf growth 96h 6.6µM*, Pf growth 48h 5%, HCV inh 18% and NS1 function inh -10%.
Screening COC(=O)c1cc(C(=O)Nc2ccc(S(=O)(=O)NC(C)(C)C)cc2)cc([N+](=O)[O-])c1 returned Vaccinia Venus -8%, VACV mCherry inh -16%, Pf growth 96h 2.6µM*, Pf growth 48h inconclusive, HCV inh -9% and NS1 function inh 29%.
For CC(=O)N(C)c1ccc(NC(=O)CCN2C(=O)c3ccccc3C2=O)cc1 the results were Pf growth 96h 2%, Pf growth 48h 0%, HCV inh 10% and NS1 function inh 12%.
For OC(c1cc(C(F)(F)F)nc2c(C(F)(F)F)cccc12)C1CCCCN1 (configuration not stated) the results were Vaccinia Venus inconclusive, VACV mCherry inh inconclusive, Pf growth 96h 0.0037µM*, Pf growth 48h 0.0093µM* and HCV inh inconclusive.

High-throughput results as filed in PubChem BioAssay.
